Results: ChEMBL document CHEMBL2218924, “A broad activity screen in support of a chemogenomic map for kinase signalling research and drug discovery” (Biochem J, 2013)

Tests used:
[1] = target: Serine/threonine-protein kinase PLK3 (Homo sapiens) (UniProt Q9H4B4); details: at 1 µM
[2] = target: Serine/threonine-protein kinase PLK3 (Homo sapiens) (UniProt Q9H4B4); details: at 10 µM
[3] = target: T1, cAMP-dependent protein kinase catalytic subunit PRKX (Homo sapiens) (UniProt P51817); details: at 1 µM
T1 sequence (whole entry): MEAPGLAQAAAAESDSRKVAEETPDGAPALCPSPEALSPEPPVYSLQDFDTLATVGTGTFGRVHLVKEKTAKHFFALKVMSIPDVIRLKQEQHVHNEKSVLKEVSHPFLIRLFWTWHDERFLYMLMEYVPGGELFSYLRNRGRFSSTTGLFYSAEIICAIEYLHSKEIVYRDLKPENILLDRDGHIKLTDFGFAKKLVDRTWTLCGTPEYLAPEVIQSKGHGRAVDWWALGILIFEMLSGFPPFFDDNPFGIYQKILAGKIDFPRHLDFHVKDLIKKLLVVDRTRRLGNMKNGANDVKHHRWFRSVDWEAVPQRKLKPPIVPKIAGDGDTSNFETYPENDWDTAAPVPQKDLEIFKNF

[4] = target: T1, cAMP-dependent protein kinase catalytic subunit PRKX (Homo sapiens); details: at 10 µM
[5] = target: Protein-tyrosine kinase 2-beta (Homo sapiens) (UniProt Q14289); details: at 10 µM
Protein-tyrosine kinase 2-beta (Homo sapiens), sequence (Q14289 whole entry, looked up): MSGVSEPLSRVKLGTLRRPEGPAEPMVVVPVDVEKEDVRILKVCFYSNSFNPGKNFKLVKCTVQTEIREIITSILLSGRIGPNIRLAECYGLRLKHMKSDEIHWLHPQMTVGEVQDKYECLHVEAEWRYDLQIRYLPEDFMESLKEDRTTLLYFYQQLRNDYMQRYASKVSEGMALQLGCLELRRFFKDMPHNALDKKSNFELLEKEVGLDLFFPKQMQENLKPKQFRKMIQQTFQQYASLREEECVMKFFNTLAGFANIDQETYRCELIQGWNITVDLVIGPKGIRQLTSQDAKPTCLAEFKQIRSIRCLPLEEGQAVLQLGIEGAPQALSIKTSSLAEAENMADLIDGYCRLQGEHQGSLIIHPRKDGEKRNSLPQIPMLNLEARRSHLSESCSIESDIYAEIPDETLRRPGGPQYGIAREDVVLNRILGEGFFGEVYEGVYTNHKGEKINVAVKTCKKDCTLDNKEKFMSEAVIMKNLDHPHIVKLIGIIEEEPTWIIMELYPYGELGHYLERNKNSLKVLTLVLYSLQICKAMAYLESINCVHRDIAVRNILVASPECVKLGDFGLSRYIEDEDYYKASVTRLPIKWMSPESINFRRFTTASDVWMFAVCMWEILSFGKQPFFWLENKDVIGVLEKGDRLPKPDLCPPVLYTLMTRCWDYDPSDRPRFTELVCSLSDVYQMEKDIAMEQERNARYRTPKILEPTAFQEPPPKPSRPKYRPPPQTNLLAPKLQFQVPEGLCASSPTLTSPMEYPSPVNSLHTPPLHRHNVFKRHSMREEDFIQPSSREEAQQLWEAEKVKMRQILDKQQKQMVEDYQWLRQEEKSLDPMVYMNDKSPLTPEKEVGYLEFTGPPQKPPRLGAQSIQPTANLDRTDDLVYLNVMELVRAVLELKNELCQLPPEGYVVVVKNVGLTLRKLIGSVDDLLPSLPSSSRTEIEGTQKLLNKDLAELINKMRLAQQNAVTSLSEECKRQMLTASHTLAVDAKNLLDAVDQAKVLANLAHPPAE

[6] = target: Receptor-interacting serine/threonine-protein kinase 2 (Homo sapiens) (UniProt O43353); details: at 1 µM
Receptor-interacting serine/threonine-protein kinase 2 (Homo sapiens), sequence (O43353 whole entry): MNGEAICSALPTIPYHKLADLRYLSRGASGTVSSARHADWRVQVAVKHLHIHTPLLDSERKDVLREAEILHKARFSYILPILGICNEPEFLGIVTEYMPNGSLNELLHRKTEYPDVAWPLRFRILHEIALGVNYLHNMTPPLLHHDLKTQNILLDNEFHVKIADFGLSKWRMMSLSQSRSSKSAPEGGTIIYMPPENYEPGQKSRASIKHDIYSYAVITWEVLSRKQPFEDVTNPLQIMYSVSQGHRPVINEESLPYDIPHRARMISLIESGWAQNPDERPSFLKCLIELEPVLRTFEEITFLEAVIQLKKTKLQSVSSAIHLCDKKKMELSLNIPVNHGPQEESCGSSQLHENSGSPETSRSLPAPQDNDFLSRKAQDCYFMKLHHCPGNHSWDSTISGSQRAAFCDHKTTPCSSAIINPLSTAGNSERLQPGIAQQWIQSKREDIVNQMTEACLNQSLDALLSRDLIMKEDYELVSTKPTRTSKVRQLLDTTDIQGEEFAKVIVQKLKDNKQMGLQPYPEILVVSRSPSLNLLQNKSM

[7] = target: Receptor-interacting serine/threonine-protein kinase 2 (Homo sapiens) (UniProt O43353); details: at 10 µM
[8] = target: Rho-associated protein kinase 1 (Homo sapiens) (UniProt Q13464); details: at 10 µM
[9] = target: Rho-associated protein kinase 2 (Homo sapiens) (UniProt O75116); details: at 1 µM
Rho-associated protein kinase 2 (Homo sapiens), sequence (O75116 whole entry, looked up): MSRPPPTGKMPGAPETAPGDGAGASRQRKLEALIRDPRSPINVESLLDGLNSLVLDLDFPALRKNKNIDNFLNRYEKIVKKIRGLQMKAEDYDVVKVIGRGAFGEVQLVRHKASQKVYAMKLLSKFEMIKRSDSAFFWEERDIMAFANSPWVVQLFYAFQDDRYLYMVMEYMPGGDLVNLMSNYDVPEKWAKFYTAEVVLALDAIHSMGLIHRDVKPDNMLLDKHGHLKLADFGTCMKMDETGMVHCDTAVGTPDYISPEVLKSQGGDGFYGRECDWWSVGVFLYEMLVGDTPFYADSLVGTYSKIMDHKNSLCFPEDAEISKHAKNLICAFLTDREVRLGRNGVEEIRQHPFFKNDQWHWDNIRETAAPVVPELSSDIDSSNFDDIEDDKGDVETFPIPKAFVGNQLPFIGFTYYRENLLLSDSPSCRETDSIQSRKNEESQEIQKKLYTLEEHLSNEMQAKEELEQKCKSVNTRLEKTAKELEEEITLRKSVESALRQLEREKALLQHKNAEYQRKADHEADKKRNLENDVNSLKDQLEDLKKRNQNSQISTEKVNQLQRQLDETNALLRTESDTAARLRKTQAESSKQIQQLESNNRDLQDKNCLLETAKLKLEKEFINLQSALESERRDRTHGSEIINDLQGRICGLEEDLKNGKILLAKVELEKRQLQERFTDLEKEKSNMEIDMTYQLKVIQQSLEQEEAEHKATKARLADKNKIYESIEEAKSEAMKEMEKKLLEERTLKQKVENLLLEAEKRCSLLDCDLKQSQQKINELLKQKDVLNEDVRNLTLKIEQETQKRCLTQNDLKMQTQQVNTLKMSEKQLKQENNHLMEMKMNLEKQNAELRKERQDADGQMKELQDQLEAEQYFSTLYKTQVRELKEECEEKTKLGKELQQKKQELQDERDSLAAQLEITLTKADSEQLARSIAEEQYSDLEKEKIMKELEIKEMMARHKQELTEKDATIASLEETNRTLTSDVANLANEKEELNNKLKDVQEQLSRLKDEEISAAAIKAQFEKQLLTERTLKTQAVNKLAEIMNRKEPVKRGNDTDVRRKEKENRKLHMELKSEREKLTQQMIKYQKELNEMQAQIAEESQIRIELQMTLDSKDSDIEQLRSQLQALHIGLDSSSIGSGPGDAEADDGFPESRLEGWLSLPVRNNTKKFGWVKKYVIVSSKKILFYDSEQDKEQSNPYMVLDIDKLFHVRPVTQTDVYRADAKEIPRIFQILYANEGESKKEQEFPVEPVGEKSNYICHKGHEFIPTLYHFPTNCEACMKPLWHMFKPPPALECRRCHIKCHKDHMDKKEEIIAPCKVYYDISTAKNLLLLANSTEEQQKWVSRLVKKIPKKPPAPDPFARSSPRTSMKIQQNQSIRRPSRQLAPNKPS

[10] = target: Rho-associated protein kinase 2 (Homo sapiens) (UniProt O75116); details: at 10 µM
[11] = target: Proto-oncogene tyrosine-protein kinase receptor Ret (Homo sapiens) (UniProt P07949); details: at 1 µM
Proto-oncogene tyrosine-protein kinase receptor Ret (Homo sapiens), sequence (P07949 whole entry): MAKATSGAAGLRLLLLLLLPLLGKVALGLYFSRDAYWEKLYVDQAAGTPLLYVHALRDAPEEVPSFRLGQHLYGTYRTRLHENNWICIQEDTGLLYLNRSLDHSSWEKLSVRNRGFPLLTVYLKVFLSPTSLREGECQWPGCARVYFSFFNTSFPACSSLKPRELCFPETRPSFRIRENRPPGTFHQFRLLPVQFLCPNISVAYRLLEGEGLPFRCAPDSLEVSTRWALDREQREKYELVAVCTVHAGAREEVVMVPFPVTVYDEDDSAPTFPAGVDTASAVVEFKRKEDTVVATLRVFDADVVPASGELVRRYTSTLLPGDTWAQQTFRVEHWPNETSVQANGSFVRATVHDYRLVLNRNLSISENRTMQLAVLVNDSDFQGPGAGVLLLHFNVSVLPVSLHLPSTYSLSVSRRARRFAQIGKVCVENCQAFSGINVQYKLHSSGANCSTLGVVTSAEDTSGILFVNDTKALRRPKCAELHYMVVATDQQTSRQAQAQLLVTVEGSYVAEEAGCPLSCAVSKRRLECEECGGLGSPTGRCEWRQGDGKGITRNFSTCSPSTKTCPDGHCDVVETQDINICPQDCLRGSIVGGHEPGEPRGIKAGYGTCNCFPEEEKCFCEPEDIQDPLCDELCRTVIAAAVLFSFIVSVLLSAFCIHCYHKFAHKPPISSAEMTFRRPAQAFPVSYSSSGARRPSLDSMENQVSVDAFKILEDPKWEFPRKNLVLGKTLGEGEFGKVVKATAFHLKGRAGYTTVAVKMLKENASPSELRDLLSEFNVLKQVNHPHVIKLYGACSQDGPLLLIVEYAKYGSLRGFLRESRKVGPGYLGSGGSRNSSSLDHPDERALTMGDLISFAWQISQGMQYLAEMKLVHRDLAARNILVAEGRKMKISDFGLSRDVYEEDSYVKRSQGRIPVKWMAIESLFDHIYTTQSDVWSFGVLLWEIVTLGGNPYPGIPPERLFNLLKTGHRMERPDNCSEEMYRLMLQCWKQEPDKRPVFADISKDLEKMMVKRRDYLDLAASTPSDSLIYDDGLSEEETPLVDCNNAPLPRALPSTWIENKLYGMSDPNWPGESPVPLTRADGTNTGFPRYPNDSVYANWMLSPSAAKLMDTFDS

[12] = target: Proto-oncogene tyrosine-protein kinase receptor Ret (Homo sapiens) (UniProt P07949); details: at 10 µM
[13] = target: Macrophage-stimulating protein receptor (Homo sapiens) (UniProt Q04912); details: at 1 µM
[14] = target: Macrophage-stimulating protein receptor (Homo sapiens) (UniProt Q04912); details: at 10 µM
[15] = target: T2, Tyrosine-protein kinase receptor TYRO3 (Homo sapiens) (UniProt Q06418); details: at 1 µM
T2 sequence (whole entry): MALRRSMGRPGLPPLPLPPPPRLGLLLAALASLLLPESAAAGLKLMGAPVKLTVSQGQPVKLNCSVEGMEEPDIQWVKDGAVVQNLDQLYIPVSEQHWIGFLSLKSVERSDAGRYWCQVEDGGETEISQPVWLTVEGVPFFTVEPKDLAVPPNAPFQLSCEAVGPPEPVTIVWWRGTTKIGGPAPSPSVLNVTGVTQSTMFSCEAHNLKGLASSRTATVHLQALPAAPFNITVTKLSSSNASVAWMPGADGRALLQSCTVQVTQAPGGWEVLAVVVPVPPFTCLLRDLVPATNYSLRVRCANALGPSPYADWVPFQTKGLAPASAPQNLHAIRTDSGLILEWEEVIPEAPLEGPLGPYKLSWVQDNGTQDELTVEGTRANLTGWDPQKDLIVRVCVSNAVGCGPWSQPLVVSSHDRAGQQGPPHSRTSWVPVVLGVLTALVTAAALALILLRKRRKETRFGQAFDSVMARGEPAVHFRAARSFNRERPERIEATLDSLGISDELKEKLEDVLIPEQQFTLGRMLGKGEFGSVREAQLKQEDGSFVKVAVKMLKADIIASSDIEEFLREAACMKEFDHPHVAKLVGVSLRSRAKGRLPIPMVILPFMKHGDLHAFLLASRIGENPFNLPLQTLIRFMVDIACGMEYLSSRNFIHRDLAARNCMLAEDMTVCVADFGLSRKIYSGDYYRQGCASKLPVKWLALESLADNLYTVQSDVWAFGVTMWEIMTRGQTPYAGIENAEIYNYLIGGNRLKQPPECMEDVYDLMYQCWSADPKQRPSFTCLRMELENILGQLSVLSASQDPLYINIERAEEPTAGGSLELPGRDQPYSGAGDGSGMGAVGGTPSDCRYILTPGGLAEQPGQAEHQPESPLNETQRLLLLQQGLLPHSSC

[16] = target: T2, Tyrosine-protein kinase receptor TYRO3 (Homo sapiens); details: at 10 µM
[17] = target: Protein-tyrosine kinase 2-beta (Homo sapiens) (UniProt Q14289); details: at 1 µM
[18] = target: Rho-associated protein kinase 1 (Homo sapiens) (UniProt Q13464); details: at 1 µM
[19] = target: Proto-oncogene tyrosine-protein kinase ROS (Homo sapiens) (UniProt P08922); details: at 1 µM
[20] = target: Proto-oncogene tyrosine-protein kinase ROS (Homo sapiens) (UniProt P08922); details: at 10 µM

Serine/threonine-protein kinase PLK3 (Homo sapiens), sequence (Q9H4B4 whole entry, looked up): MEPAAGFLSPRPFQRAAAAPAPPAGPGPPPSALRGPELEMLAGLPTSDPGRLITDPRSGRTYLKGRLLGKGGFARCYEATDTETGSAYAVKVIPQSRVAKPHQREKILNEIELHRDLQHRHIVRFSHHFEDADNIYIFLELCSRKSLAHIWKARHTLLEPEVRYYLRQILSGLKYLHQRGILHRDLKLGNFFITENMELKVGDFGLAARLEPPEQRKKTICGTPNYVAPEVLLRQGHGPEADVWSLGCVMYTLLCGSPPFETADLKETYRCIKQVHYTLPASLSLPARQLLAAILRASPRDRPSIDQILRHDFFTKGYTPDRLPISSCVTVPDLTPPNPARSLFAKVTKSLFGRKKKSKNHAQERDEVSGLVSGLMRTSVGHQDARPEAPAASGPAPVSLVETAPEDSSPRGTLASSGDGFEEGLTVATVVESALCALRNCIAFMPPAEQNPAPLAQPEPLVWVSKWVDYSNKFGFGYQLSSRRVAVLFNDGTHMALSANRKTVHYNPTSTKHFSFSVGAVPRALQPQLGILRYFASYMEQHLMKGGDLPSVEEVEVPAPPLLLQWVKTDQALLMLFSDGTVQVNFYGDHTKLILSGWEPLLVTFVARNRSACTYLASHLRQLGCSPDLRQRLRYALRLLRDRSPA

Row | SMILES | residual activity [1] | residual activity [2] [%] | residual activity [3] [%] | residual activity [4] [%] | residual activity [5] [%] | residual activity [6] [%] | residual activity [7] [%] | residual activity [8] [%] | residual activity [9] [%] | residual activity [10] [%] | residual activity [11] [%] | residual activity [12] [%] | residual activity [13] [%] | residual activity [14] [%] | residual activity [15] [%] | residual activity [16] [%] | residual activity [17] [%] | residual activity [18] [%] | residual activity [19] [%] | residual activity [20] [%]
1 | CSc1nc(-c2ccc(F)cc2)c(-c2ccnc(NC(C)c3ccccc3)c2)[nH]1 (stereo not drawn) | 91% (inactive) | 90 | 87 | 58 | 85 | 75 | 30 | 96 | 101 | 96 | 66 | 28 | 98 | 83 | 100 | 99 |  |  |  | 
2 | CCCC(=O)Oc1ccc2[nH]c(C(=O)c3cc4ccccc4[nH]3)cc2c1 | 93% (inactive) | 85 | 88 | 92 | 85 | 91 | 89 | 128 | 93 | 83 | 94 |  | 102 | 74 | 92 | 98 | 122 | 103 | 86 | 90
3 | O=C1Cc2c([nH]c3ccc(Br)cc23)-c2ccccc2N1 | 95% (inactive) | 83 |  |  | 58 | 49 | 22 |  |  |  |  | 72 | 72 | 77 |  | 83 | 89 |  |  | 
4 | Nc1n[nH]c2nc3ccccc3nc12 | 89% (inactive) | 83 | 118 | 84 | 92 | 94 |  |  | 94 | 84 | 100 | 82 |  |  | 99 | 100 |  |  |  | 
5 | CC(C)[C@H](CO)Nc1nc(Nc2cc(N)cc(Cl)c2)c2ncn(C(C)C)c2n1 | 99% (inactive) | 77 |  | 88 | 7 | 85 | 77 | 84 | 91 | 52 | 83 | 21 | 96 | 62 | 84 | 53 | 59 |  |  | 
6 | CC(C)(C)n1nc(Cc2cccc3ccccc23)c2c(N)ncnc21 | 94% (inactive) | 97 | 98 | 75 | 29 | 27 | 17 | 125 | 104 | 77 | 11 | 1 | 110 | 77 | 87 | 73 | 89 | 114 | 96 | 94
7 | O=C1NC(=O)c2c1c1c3ccccc3[nH]c1n1cncc21 | 55% (inactive) | 31 | 80 | 75 | 19 | 79 | 72 | 96 | 88 | 85 | 59 | 33 | 73 | 71 | 95 | 69 | 32 |  | 97 | 88
8 | COc1cc2nccc(Oc3ccc(NC(=S)NC(=O)c4ccccc4C)cc3)c2cc1OC | 80% (inactive) | 89 | 68 | 52 | 60 | 51 | 34 |  | 87 | 70 | 75 | 78 | 30 | 0 | 45 | 18 | 82 |  | 79 | 52
9 | CCOC(=O)c1c(C)[nH]c(/C=C2\C(=O)Nc3ccccc32)c1C | 86% (inactive) | 88 |  |  | 45 | 96 | 99 |  |  |  | 24 | 14 |  |  |  |  | 80 |  |  | 
10 | Cc1cc(C)c(/C=C2\C(=O)Nc3ccccc32)[nH]1 | 102% (inactive) |  |  |  |  |  |  |  |  | 80 |  |  |  |  | 68 | 62 |  |  |  | 
11 | O=c1cc(N2CCNCC2)oc2c(-c3ccccc3)cccc12 | 100% (inactive) | 95 | 93 | 87 | 96 | 97 | 82 |  |  | 80 |  |  | 76 | 58 | 94 | 96 |  |  | 97 | 91
12 | NC(=O)Nc1sc(-c2ccc(F)cc2)cc1C(N)=O | 88% (inactive) | 81 | 85 | 55 | 10 | 67 | 29 | 101 | 89 | 53 | 30 | 1 | 73 | 56 | 91 | 41 | 56 |  | 91 | 94
13 | O=C1Cc2c([nH]c3ccc([N+](=O)[O-])cc23)-c2ccccc2N1 | 107% (inactive) |  | 81 | 53 | 38 | 53 | 23 |  |  |  | 103 | 79 | 100 | 108 |  |  | 45 | 107 |  | 
14 | CC(C)(C)c1nc2c3ccc(F)cc3c3c(=O)[nH]ccc3c2[nH]1 | 55% (inactive) | 64 |  |  |  | 18 | 20 |  | 57 | 58 | 18 | 36 |  |  | 75 |  |  |  |  | 
15 | O=C1C(Cl)=C(N2C(=O)CCC2=O)C(=O)c2ccccc21 | 96% (inactive) | 93 | 93 | 92 |  | 92 | 95 | 88 | 45 | 16 | 102 | 86 | 92 | 81 |  |  | 91 |  | 101 | 97
16 | Cn1sc(=O)n(Cc2ccccc2)c1=O |  | 89 | 76 | 87 |  | 92 | 86 |  | 91 | 83 | 94 | 94 | 81 | 75 |  |  |  |  | 79 | 80
17 | COc1ccc(Cl)cc1NC(=O)Nc1cc(C)nc2ccccc12 | 96% (inactive) | 93 |  | 55 | 85 | 99 | 93 |  | 96 | 79 | 93 | 87 |  |  |  |  |  |  | 96 | 92
18 | N#C/C(=C\c1ccc(O)c(O)c1)C(=O)NCc1ccccc1 |  | 80 |  |  |  |  |  |  |  |  |  |  |  |  |  |  |  |  |  | 
